In experiment [1] the target is Cytochrome P450 3A4 (Homo sapiens) (UniProt P08684). In words: qHTS Assay for Inhibitors and Substrates of Cytochrome P450 3A4 (AID 884). Note: % is set by controls: 0 for no effect and ±100 for the full control effect; nearly all actives have a fitted effect of over 50% in size. The gist of the method: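 20 nM human CYP3A4 with 25 uM Luciferin-PPXE (at KM) in 200 mM KPO4, preincubated 10 min with compound; NADPH regeneration started a 60 min RT reaction. Luciferin detected by luminescence, normalized to 57 uM ketoconazole as full inhibition.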
For orientation: In qHTS, concentration-response curves come from the screen itself.

Experiment [2] is described as follows: Confirmation and Secondary Assay for Modulators of Hemoglobin Beta Chain Splicing at IVS2 705 locus (AID 930).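 Note: HeLa cells stably expressing the EGFP-705 splicing reporter; GFP fluorescence per well restored by corrected splicing of the IVS2-705 intron in EGFP; % of control where 0% means no effect.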 The gist of the method:
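Per-well GFP, captured at 1 x 8 µm resolution with 488 nm excitation, served as the read-out for HeLa EGFP-705 cells incubated 2 days with test compound versus DMSO.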

The nature of experiment [3]: qHTS Assay for Lipid Storage Modulators (AID 1519; calls by dose curve; for activity change, negative = inhibition: % is set by controls: 0 for no effect and ±100 for the full control effect). Conditions: Drosophila S3 cells, BODIPY lipid droplet/cell ratio, laser cytometry, cells loaded with oleic acid. The method in brief: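 Cells seeded at 5,000 per well were treated with compounds over a concentration series and loaded with oleic acid (400 uM, as added). Lipid droplet fluorescence (488 nm excitation, 500-530 nm channel) was read by laser-scanning cytometry and normalized to 20 uM Triacsin C.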

The target in experiment [4] is Ubiquitin carboxyl-terminal hydrolase 1 (Homo sapiens) (UniProt O94782). Briefly: Inhibitors of USP1/UAF1: Pilot qHTS (AID 504865).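 Note: rhodamine fluorescence freed from ubiquitin-rhodamine substrate followed over time; top concentration of the series differs between compounds; % is set by controls: 0 for no effect and ±100 for the full control effect; nearly all actives have a fitted effect of over 35% in size.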 The gist of the method:
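In 50mM HEPES pH 7.8 containing 0.5mM EDTA, 1mM TCEP, 0.1 mg/ml BSA and 0.01% Tween-20, 1nM USP1/UAF1 is exposed to compound for 15 min, then Ub-Rho (150nM final) is added and fluorescence is read over time.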

Experiment [5] can be described thus: Confirmation and Secondary Assay for Modulators of Hemoglobin Beta Chain Splicing at IVS2 654 locus (AID 910).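 Note: per-well total GFP intensity by laser scanning cytometry after 2-day treatment; % of control where 0% means no effect.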 The method in brief: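 HeLa cells stably carrying EGFP interrupted by mutant beta-globin IVS2-654 intron (CMV-driven) were treated with compound for 2 days at 37C; corrected splicing was scored as total peak GFP intensity per well (488 nm excitation, 500-520 nm emission).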

In experiment [6] the target is DNA dC->dU-editing enzyme APOBEC-3G (Homo sapiens) (UniProt Q9HC16). In words: qHTS for inhibitors of Vif-A3G interactions: Validation (AID 588379). Note: 0% is about no effect. The method in brief: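 HeLa cells stably expressing Vif and A3G-eYFP, 700 cells/well, incubated overnight at 37 deg C, then exposed to compound overnight at 37 deg C. Inhibition of Vif-mediated degradation read as increased yellow fluorescence (Ex 488/Em 500-530) by laser-scanning cytometry.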

Experiment [7] concerns the target Cytochrome P450 3A4 (Homo sapiens) (UniProt P08684). Briefly: qHTS Assay for Activators of Cytochrome P450 3A4 (AID 885). Note: nearly all actives have a fitted effect of over 65% in size. The method in brief: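 Signal was normalized against complete inhibition by 57 uM ketoconazole. The reaction used 20nM CYP3A4 with 25uM Luciferin-PPXE, 10-min compound preincubation and a 60-min NADPH-supported step at RT.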
Where [8] appears, read: measured here: cell count channel max response.
The mark [9] stands for this setting: measured here: lipid channel max response.

Molecules are shown by their SMILES. Inconclusive results are not listed. Calls of active or inactive are those of the source. Unless noted, calls come from the whole dose curve; as a rule, active = well fitted curve in the direction sought with a large enough effect; inconclusive = small, poorly fitted or top-dose-only effect, or another doubt; inactive = no such curve, though single readings can be large; an effect the other way counts as inactive or inconclusive.

Ubiquitin carboxyl-terminal hydrolase 1 (Homo sapiens), sequence (O94782 whole entry, looked up): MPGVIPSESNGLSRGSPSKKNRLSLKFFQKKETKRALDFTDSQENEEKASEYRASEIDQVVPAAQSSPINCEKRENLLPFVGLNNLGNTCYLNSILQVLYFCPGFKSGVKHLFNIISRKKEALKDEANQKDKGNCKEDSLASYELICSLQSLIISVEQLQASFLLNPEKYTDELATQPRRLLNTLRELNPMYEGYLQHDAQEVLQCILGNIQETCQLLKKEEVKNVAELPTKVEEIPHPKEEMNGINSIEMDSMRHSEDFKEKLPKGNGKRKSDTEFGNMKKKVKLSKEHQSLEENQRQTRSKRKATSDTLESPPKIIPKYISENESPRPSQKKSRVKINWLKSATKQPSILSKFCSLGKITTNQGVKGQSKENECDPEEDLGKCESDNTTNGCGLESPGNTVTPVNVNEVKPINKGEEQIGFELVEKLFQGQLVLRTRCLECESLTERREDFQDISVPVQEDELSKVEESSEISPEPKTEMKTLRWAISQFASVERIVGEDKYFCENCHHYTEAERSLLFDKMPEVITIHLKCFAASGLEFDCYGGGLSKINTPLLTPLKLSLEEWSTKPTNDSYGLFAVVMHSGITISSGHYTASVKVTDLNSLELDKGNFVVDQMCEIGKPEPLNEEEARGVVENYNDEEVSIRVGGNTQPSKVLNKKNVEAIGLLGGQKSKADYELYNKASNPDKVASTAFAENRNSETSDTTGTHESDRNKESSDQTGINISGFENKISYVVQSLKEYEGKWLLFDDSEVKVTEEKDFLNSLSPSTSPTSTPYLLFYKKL
Cytochrome P450 3A4 (Homo sapiens), sequence (P08684 whole entry, looked up): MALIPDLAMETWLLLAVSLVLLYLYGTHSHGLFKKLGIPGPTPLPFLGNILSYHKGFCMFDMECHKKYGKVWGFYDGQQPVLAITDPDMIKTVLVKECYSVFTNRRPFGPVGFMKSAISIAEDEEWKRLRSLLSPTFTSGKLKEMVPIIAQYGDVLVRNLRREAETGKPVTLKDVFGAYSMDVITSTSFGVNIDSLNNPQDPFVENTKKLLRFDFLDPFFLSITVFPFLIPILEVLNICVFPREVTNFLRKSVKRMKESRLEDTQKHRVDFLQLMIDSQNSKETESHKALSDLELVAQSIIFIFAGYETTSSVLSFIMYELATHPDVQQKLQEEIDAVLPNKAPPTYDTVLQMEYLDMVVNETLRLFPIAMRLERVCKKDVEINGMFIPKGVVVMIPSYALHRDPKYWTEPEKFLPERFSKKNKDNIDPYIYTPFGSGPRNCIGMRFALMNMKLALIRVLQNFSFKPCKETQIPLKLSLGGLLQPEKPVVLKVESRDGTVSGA
DNA dC->dU-editing enzyme APOBEC-3G (Homo sapiens), sequence (Q9HC16 whole entry, looked up): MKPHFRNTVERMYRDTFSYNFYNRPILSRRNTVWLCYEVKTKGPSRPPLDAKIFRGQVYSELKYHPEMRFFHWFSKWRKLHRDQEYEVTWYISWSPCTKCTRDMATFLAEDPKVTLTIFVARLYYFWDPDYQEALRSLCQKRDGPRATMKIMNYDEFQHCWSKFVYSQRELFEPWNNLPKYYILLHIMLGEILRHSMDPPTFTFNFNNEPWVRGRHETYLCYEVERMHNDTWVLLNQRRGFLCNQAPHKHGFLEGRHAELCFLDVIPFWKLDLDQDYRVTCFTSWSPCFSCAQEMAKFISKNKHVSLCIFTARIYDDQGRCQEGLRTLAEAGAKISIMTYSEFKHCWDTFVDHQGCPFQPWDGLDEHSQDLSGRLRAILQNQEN

In the case of `CC(N)[C@H](O)c1ccccc1` (stereo partly specified), the Potency result in experiment [1], in experiment [2] and in experiment [4] was “inactive” each time. For the same molecule, in experiment [3] (at 57.5 µM (top of the series)), the activity change, negative = inhibition was 2.72% (inactive). The max response in experiment [3] (setting [8]) worked out at 12.8%; in experiment [3] (setting [9]), 19.5%.
With `COc1ccc2c(c1)[C@@]13CCCCC1[C@@H](C2)N(C)CC3` (stereo partly specified), the Potency result in experiment [5], in experiment [2] and in experiment [4] was “inactive” each time. For the same molecule, in experiment [3] (at 57.5 µM (top of the series)), the activity change, negative = inhibition was 7.37% (inactive). The max response in experiment [3] (setting [8]) was found to be 4.27%; in experiment [3] (setting [9]), 15.7%.
Take `CCC1CN2CCC1CC2C(O)c1ccnc2ccc(OC)cc12` (stereo unspecified): the Potency result in experiment [1], in experiment [2] and in experiment [4] was “inactive” in each case. Besides, the activity change, negative = inhibition in experiment [3] (at 57.5 µM (top of the series)) was 6.54% (inactive). Further, the max response amounted to 2.56% in experiment [3] (setting [8]) and 12.3% in experiment [3] (setting [9]).
Consider `CCN1C[C@]2(COC)C(O)C[C@H](OC)[C@@]34C5C[C@]6(O)C(OC)C(O)[C@](OC(C)=O)(C5C6OC(=O)c5ccccc5)C(C(OC)C23)C14` (stereo partly specified), for which the Potency result in experiment [1], in experiment [5], in experiment [2] and in experiment [4] was “inactive” throughout. Further, the activity change, negative = inhibition in experiment [3] (at 57.5 µM (top of the series)) is 4.84% (inactive). Further, the max response turned out to be 13.6% in experiment [3] (setting [8]) and 24% in experiment [3] (setting [9]).
For `CC(C)(O)C1C2OC(=O)C1[C@]1(O)CC3O[C@@]34C(=O)OC2[C@@]14C` (stereo partly specified), the Potency entry in experiment [5] and in experiment [4] was “inactive” in each case. The activity change, negative = inhibition in experiment [3] (at 57.5 µM (top of the series)) was 4.81% (inactive). The values for the max response in experiment [3] (setting [8]) and in experiment [3] (setting [9]) were 5.32% and 12.9%, respectively.
With `O=C1CC2OCC=C3CN4CC[C@@]56c7ccccc7N1C5C2C3CC46` (stereo partly specified), the Potency result in experiment [5] and in experiment [4] was “inactive” each time. The activity change, negative = inhibition in experiment [3] (at 57.5 µM (top of the series)) is -0.509% (inactive). Besides, the max response came to 17.9% in experiment [3] (setting [8]) and 21.5% in experiment [3] (setting [9]).
For `CC[C@H]1C2CC3[C@@H]4N(C)c5ccccc5[C@]45C[C@@H](C2[C@H]5O)N3[C@@H]1O` (stereo partly specified), the Potency entry in experiment [1] is “inactive”. Also, in experiment [3] (at 57.5 µM (top of the series)), the activity change, negative = inhibition is -0.775% (inactive). The figures for the max response in experiment [3] (setting [8]) and in experiment [3] (setting [9]) were 15.3% and 14.3%, respectively. Moreover, in experiment [6], the result was inactive.
In the case of `CC1C(=O)OC2O[C@]3(C)CC[C@H]4C(C)CCC1[C@]24OO3` (stereo partly specified), the Potency result in experiment [5], in experiment [2] and in experiment [4] was “inactive” in each case. For the same molecule, the activity change, negative = inhibition in experiment [3] (at 57.5 µM (top of the series)) is 8.3% (inactive). Further, the results for the max response in experiment [3] (setting [8]) and in experiment [3] (setting [9]) were 8.98% and 23.7%, respectively.
In the case of `NC(=O)c1ccc(N)nc1`, the Potency result in experiment [1], in experiment [5], in experiment [2] and in experiment [4] was “inactive” throughout. For the same molecule, the activity change, negative = inhibition in experiment [3] (at 57.5 µM (top of the series)) was 2.67% (inactive). The max response in experiment [3] (setting [8]) came out at 16.6%; in experiment [3] (setting [9]), 22.3%.
Consider `CCN1C[C@@]2(C)CC[C@@H](OC)[C@@]34C2C(O)[C@@]2(OCO[C@]25CC(OC)C2C[C@@]3(O)C5C2O)C14` (stereo partly specified), for which the Potency result in experiment [7], in experiment [5], in experiment [2] and in experiment [4] was “inactive” in each case. Further, in experiment [3] (at 57.5 µM (top of the series)), the activity change, negative = inhibition is 2.86% (inactive). Also, the figures for the max response in experiment [3] (setting [8]) and in experiment [3] (setting [9]) were 1.33% and 4.66%, respectively.
Regarding `COC(=O)COc1ccc(Cl)cc1Cl`, the Potency entry in experiment [1], in experiment [2] and in experiment [4] was “inactive” each time. Also, the activity change, negative = inhibition in experiment [3] (at 57.5 µM (top of the series)) is 8.24% (inactive). For the same molecule, the max response in experiment [3] (setting [8]) worked out at 0.885%; in experiment [3] (setting [9]) it was 8.23%.
Take `CC1O[C@@H](OC2CC(O)[C@@]3(CO)C4C(O)C[C@@]5(C)C(C6=CC(=O)OC6)CC[C@]5(O)C4CC[C@]3(O)C2)C(O)C(O)C1O` (stereo partly specified): the Potency result in experiment [1], in experiment [2] and in experiment [4] was “inactive” in each case. The activity change, negative = inhibition in experiment [3] (at 57.5 µM (top of the series)) is 3.6% (inactive). Moreover, the max response in experiment [3] (setting [8]) was determined as 6.17%; in experiment [3] (setting [9]) it was 13.6%.
Regarding `CNC(=O)Oc1ccc2c(c1)[C@@]1(C)CCN(C)[C@@H]1N2C`, the activity change, negative = inhibition in experiment [3] (at 25.7 µM (top of the series)) was -1.12% (inactive). Besides, the max response is -3.51% in experiment [3] (setting [8]) and -6.16% in experiment [3] (setting [9]). For the same molecule, in experiment [4], the Potency result was “inactive”.

The values above are taken from PubChem BioAssay (NCATS).
